F508del corr – CFTR F508del correction in bronchial cells; CFBE cells, YFP halide quenching; stimulated with forskolin plus potentiator P3; % fluorescence drop versus neutral controls; activity (quench increase), % at 7.58 µM; actives 0.36% (n = 350,000); AID 720511;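 active = mean added fluorescence quench of at least 8% versus neutral control, with both replicates also reaching 8%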;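 note: cells transiently co-express mutant CFTR-F508del with the halide-sensitive YFP; corrector assay measuring rescue of mutant channel to the surface after 24 h compound exposure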
Vif inh – HIV Vif inhibition | HEK293T cells, Vif self-association by quenched fluorescence, imaging, 24 h | inhibition, % at 7.49 µM | actives 0.35% (n = 340,000) | AID 602346; in the data active = inhibition above about 50%, passing the limit was not always enough
FGF22 binding – FGF22 (human) thermal shift binding; recombinant FGF22 thermal shift, SYPRO orange fluorescence; percent of sucrose octasulfate shift, DMSO zero; activity (Tm shift, normalised), % at 9.99 µM; actives 1.5% (n = 340,000);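 active = mean Tm shift, scaled 0 neutral to 100 positive control, at about 1.3% or above, every replicate too, limit read from the data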
Target sequence (Q9HCT0 whole entry, looked up): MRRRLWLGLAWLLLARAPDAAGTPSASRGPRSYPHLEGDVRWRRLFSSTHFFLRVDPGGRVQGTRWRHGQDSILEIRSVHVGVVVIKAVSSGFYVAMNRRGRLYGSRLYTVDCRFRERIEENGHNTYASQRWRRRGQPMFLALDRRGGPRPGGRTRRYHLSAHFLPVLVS
Hits are given with their value; – = inactive; · = no result shown. An excerpt weighted towards active compounds, which were near 1.7% of everything screened.

SMILES | F508del corr | Vif inh | FGF22 binding
CCOC(=O)Cc1cc(=O)n2[nH]c(-c3ccccc3)c(-c3ccccc3)c2n1 | · | – | 43.3
N=c1n(CCN2CCCC2)c2ccccc2n1CC(O)c1ccco1 (stereo not drawn) | · | – | ·
CN1CCN(CCCN(Cc2ccco2)C(=S)Nc2ccc(Cl)cc2)CC1 | – | – | 43
C[C@H]1CN([C@@H](C)CO)C(=O)c2cc(-c3cccnc3)cnc2O[C@H]1CN(C)C(=O)C1CCC1 | – | · | –
CCOC(=O)CCC(=O)O[C@H]1[C@H](O[C@@H]2[C@@H](C)[C@H](O[C@H]3C[C@@](C)(OC)[C@@H](O)[C@H](C)O3)[C@@H](C)C(=O)O[C@H](CC)[C@@](C)(O)[C@H](O)[C@@H](C)C(=O)[C@H](C)C[C@@]2(C)O)O[C@H](C)C[C@@H]1N(C)C | – | – | –
Cc1cc(=O)n(C)c(=O)n1CCCCCOc1cccc([N+](=O)[O-])c1 | · | – | ·
CC(C)C#Cc1ccc([C@H]2[C@H](CO)N3C(=O)CN(C(=O)Cc4ccccc4)C[C@@H]23)cc1 | – | · | ·
CN1CCN(C(=O)C[C@H]2C[C@@H]3c4cc(NC(=O)Nc5ccc(C(F)(F)F)cc5)ccc4O[C@@H]3[C@@H](CO)O2)CC1 | – | · | –
CCOC(=O)C1CCCN(Cc2ccc(OC)cc2OC)C1 (stereo not drawn) | · | 54.7 | ·
CCN(C(=O)CSc1nnc(-c2ccc(F)cc2)n1C)C1CCS(=O)(=O)C1 (stereo not drawn) | – | – | 43.0
CCCNC(=O)c1cc(C2CCCCN2C(=O)c2ccc3ccccc3c2)on1 (stereo not drawn) | – | – | –
O=C(C[C@@H]1CC[C@@H]2NC[C@@H](O)COC[C@H]2O1)NCCc1ccccc1 | – | · | –
CCOC(=O)C1CCCN(C(=O)/C=C/c2cc(OC)c(OC)c(OC)c2)C1 (stereo not drawn) | – | – | 44.4
CC1C(=O)N(Cc2cn(CCC3OCCCO3)nn2)CCS(=O)(=O)N1Cc1ccc(-c2ccc(Cl)cc2)cc1 (stereo not drawn) | – | – | 44
CCOc1ccc(N2C(=O)/C(=C/c3cccs3)N(CC(=O)OC)C2=S)cc1 | · | 97.5 | ·
O=C(CCNS(=O)(=O)c1cccc(C(F)(F)F)c1)NC1CC1 | 16 | – | –
CC1CCN(CC(=O)c2cccs2)CC1 | – | – | 43.8
CC(Oc1ccccc1F)C(=O)NNC(=O)CCS(=O)(=O)c1ccccc1Cl (stereo not drawn) | – | – | –
COc1ccc(CC(NC(C)=O)C(=O)NC2CCN(C(=O)c3ccccc3F)CC2)cc1 (stereo not drawn) | – | 70 | –
Cc1cc(C)c[n+](CC(=O)c2ccc(NC(=O)c3ccccc3)cc2)c1 | – | – | –
COCC(=O)Nc1ccc2c(c1)C(=O)N(C)C[C@H](OC)[C@H](C)CN(C(=O)Cc1ccccn1)[C@H](C)CO2 | – | · | –
COc1ccc2c3c([nH]c2c1)[C@H](CO)N(C(C)=O)CC31CN(C(=O)Nc2ccccc2F)C1 | – | · | ·
CCOc1ccc(C(=O)NCC(=O)NNC(=O)c2cc(C)oc2C)cc1OCC | 16 | – | –
CC(=O)Oc1ccc2nc(-c3cccs3)oc(=O)c2c1 | · | – | ·
COCC(=O)N1[C@@H]2CN(C(=O)c3cccc(OC)c3)c3ccccc3[C@@H]2[C@@H]1CO | – | · | –
SMILES | F508del corr | Vif inh | FGF22 binding
C/C=C/c1ccc2c(c1)O[C@H](CN(C)Cc1ccncc1)[C@@H](C)CN([C@H](C)CO)S2(=O)=O | – | · | –
COc1ccc(S(=O)(=O)N[C@H]2C=C[C@@H](CC(=O)N3CCc4ccccc4C3)O[C@H]2CO)cc1 | – | · | –
CN1CCN(C(=O)C[C@H]2CC[C@H](NC(=O)Cc3ccccn3)[C@@H](CO)O2)CC1 | – | · | –
CC(C)CC#Cc1ccc2c(c1)O[C@@H](CN(C)C(=O)C1CCC1)[C@@H](C)CN([C@@H](C)CO)S2(=O)=O | – | · | –
C[C@H]1CN([C@@H](C)CO)S(=O)(=O)c2ccc(-c3ccccc3)cc2O[C@@H]1CN(C)C | – | · | –
CCn1c(=O)cc(N2CCOCC2)[nH]c1=O | – | – | 43
Cc1ccc(C)c(OCCC(=O)NCCc2ccc(Cl)cc2)c1 | – | – | –
COCC(=O)Nc1ccc2c(c1)C(=O)N(C)C[C@@H](OC)[C@@H](C)CN(Cc1cc(F)ccc1F)[C@@H](C)CO2 | – | · | –
C[C@@H]1CN([C@@H](C)CO)C(=O)Cc2cc(N(C)C)ccc2O[C@H]1CN(C)CC1CC1 | – | · | –
COC(=O)C[C@@H]1CC[C@H]2[C@H](COc3ccc(NC(=O)Nc4ccc(C#N)cc4)cc3C(=O)N2C)O1 | – | · | –
CN1CCN(C(=O)C[C@@H]2CC[C@@H]3[C@H](COC[C@@H](O)CN3C(=O)Nc3ccc(F)cc3)O2)CC1 | – | · | –
Cc1cc(O)c(N)c(C)c1Cl | · | – | 43
COc1cccc(-c2cnc3c(NC=O)cc(-c4ccc(O)c(OC)c4)cn23)c1 | – | · | –
CC(=O)c1cccc(NC(=O)CSc2n[nH]c(-c3ccncc3)n2)c1 | – | – | 1.7
COc1cc(NC(=O)c2cc(C)on2)cc(C(=O)Nc2cccc(C(F)(F)F)c2)c1 | – | – | –
C=C(C1=CCN(S(=O)C(C)(C)C)[C@H]1CCO)c1ccccc1 (stereo partly drawn) | – | – | –
Cc1cccc(-c2ccc([C@@H]3[C@H]4CN(S(=O)(=O)c5cccc(F)c5)CC(=O)N4[C@H]3CO)cc2)c1 | – | · | –
COc1ccc(NC(=O)Nc2ccc3c(c2)[C@@H]2C[C@@H](CC(=O)NC4CCCC4)O[C@@H](CO)[C@@H]2O3)cc1 | – | · | –
CO[C@H]1CN(C)C(=O)c2cc(NC(=O)c3ccc(F)cc3)ccc2OC[C@H](C)N(C(=O)CC2CC2)C[C@H]1C | – | · | ·
Nc1c(Cl)ncnc1NCCO | – | – | –
Cc1c(Cl)c([N+](=O)[O-])nn1Cc1ccc(C(=O)Nc2ccc(Cl)cn2)o1 | · | – | ·
CCCNC(=O)c1cc(C2CCCCN2C(=O)c2ccc3c(c2)CCO3)on1 (stereo not drawn) | – | – | 43.0
C[C@@H]1CN([C@@H](C)CO)C(=O)c2cc(NC(=O)CCC(F)(F)F)ccc2O[C@H]1CN(C)Cc1ccc(C(=O)O)cc1 | – | · | –
C[C@@H]1CN([C@H](C)CO)C(=O)c2cc(NC(=O)Nc3cccc4ccccc34)ccc2O[C@@H]1CN(C)S(=O)(=O)c1ccc(Cl)cc1 | – | · | –
CC(C)C#Cc1cnc2c(c1)C(=O)N([C@H](C)CO)C[C@@H](C)[C@H](CN(C)C(=O)Cc1ccccn1)O2 | – | · | –
SMILES | F508del corr | Vif inh | FGF22 binding
CCCNC(=O)C[C@H]1CC[C@@H]2[C@H](COC[C@H](O)CN2C(=O)Nc2cccc(Cl)c2)O1 | – | · | –
CCOCCOC(=O)COC(=O)c1ccccc1NC(=O)c1ccccc1 | 11.0 | – | –
O=C(NCCCn1ccnc1)/C(=C/c1ccco1)NC(=O)c1ccco1 | – | – | –
Cc1ccccc1OCC(=O)NNC(=O)CCN1C(=O)c2ccccc2C1=O | – | – | 43
Cc1ccc(C(=O)OCC(=O)NCCc2ccc(S(N)(=O)=O)cc2)o1 | – | – | 43
C[C@@H]1CCCCO[C@H](CN(C)C(=O)Nc2ccc(F)cc2)[C@@H](C)CN([C@@H](C)CO)C(=O)c2cc(NC(=O)Nc3ccc(C(F)(F)F)cc3)ccc2O1 | – | · | –

Screening data (PubChem BioAssay)
